For 15 molecules, outcome and AC50 results are on record in PubChem BioAssay (EPA / NIEHS).

Records with an inconclusive call do not appear. Active and inactive are the calls of the source. How the source made its calls: active means hit-call score of the fitted dose curve at least 0.9, where 1 is the maximum; inconclusive means response in the unintended direction; inactive means score below 0.9.

Chain of PGR (gene 5241) (P06401 whole entry, looked up): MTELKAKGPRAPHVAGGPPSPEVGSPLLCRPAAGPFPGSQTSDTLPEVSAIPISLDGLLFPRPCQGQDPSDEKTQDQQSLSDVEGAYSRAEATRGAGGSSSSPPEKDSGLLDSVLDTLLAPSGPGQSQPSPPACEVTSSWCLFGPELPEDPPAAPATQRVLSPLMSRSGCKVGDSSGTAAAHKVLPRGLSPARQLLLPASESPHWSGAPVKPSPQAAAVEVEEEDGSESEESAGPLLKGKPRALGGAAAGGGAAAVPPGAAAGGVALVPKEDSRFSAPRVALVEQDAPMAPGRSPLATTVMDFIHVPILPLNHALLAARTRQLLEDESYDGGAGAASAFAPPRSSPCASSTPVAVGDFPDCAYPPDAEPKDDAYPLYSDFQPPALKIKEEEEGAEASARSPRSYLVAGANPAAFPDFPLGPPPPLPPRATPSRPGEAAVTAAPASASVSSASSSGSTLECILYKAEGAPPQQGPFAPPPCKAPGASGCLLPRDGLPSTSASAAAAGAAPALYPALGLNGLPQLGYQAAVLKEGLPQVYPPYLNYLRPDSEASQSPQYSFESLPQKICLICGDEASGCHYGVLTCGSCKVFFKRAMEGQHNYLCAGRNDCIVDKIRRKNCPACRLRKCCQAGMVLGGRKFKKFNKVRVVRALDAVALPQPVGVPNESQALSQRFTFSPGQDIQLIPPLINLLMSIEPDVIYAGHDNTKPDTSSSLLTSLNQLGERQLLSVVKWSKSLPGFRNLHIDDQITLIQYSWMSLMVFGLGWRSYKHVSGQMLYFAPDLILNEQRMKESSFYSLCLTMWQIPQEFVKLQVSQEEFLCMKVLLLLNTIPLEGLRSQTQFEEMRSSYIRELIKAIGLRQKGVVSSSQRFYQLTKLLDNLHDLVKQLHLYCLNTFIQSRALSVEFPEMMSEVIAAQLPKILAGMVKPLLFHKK

For this experiment, the target named is PGR (gene 5241) (UniProt P06401). The experiment is described as follows: NVS_NR_hPR: NovaScreen (NVS) Nuclear Receptor Binding Assay for human Progestron Receptor (PR) (AID 2283360).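 Further: active means loss of bound radioligand signal versus DMSO baseline.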 The procedure:
NVS_NR_hPR is a biochemical, single-readout assay that uses extracted gene-proteins from T47D in a cell-free assay. Measurements were taken 18 hours after chemical dosing in a 96-well plate.NVS_NR_hPR is one of one assay component(s) measured or calculated from the NVS_NR_hPR assay. It is designed to make measurements of radioligand binding, a form of binding reporter, as detected with scintillation counting signals by Lysate-based radiodetection technology.Data from the assay component NVS_NR_hPR was analyzed into 1 assay endpoint. This assay endpoint, NVS_NR_hPR, was analyzed in the positive analysis fitting direction relative to DMSO as the negative control and baseline of activity. Using a type of binding reporter, loss-of-signal activity can be used to understand changes in the binding as they relate to the gene PGR. Furthermore, this assay endpoint can be referred to as a primary readout, because the performed assay has only produced 1 assay endpoint. To generalize the intended target to other relatable targets, this assay endpoint is annotated to the nuclear receptor intended target family, where the subfamily is steroidal.
Binding assays used specific radioligands (tritiated, iodinated) with non-radioactive competitive displacement ligands in agonist or antagonist protocols (as indicated) and various reference compounds and inhibitors to titrate specific binding to receptors and transporters. Most enzyme assays (CYPs, kinases, phosphatases, proteases, HDACs) used recombinant protein and specific substrates (fluorescence mostly, some colorimetric and radioactive) and inhibitors, followed by a biochemical separation of substrate and product. All assays for the biochemical HTS were initially run in duplicate at a single concentration (10 uM for CYP450 assays and 25 uM for all others). […] Each assay was run with positive and negative controls, and concurrent controls on every plate. The follow-up (secondary) screen tested active chemical-pairs in concentration series, as well as a few additional assays not tested in the primary screen, some selected negative inactives, and several cases re-run in the concentration series for confirmatory purposes.
Take `CC[C@H](C)[C@@H](C(=O)O)n1sc2ccccc2c1=O`: the outcome was inactive.
With `C=C(C)C(=O)OCCC(F)(F)C(F)(F)C(F)(F)C(F)(F)C(F)(F)C(F)(F)F`, the outcome was inactive.
For the molecule `CCCOc1sc(C(=O)N2CCC(c3cc(CN)ccc3F)CC2)c(C)c1Br`, the molecule was classed as inactive.
On to `CCCCCCC(=O)O`, for which the molecule was called inactive.
Broadly, the AC50 is the concentration giving half of the maximal activity seen. For the molecule `CCCCCCCCCCCCCC[N+](C)(C)C`, the AC50 was 39.3 µM (active).
As for `COC(=O)CCCCC(=O)OC`, the outcome was inactive.
Same read-out and setting: the entry for `Nc1cccc2c(N)cccc12` is “inactive”; for `CCCCCCCC(=O)O` it is “inactive”.
As for `CC[C@H](c1ccc(O)cc1)[C@@H](CC)c1ccc(O)cc1`, the AC50 was 0.431 µM (active).
For `CCCCCCCCCCCCc1ccccc1S(=O)(=O)O`, the AC50 was 15.1 µM (active).
For `CCC(=C(c1ccc(O)cc1)c1ccc(OCCN(C)C)cc1)c1ccccc1`, the AC50 is 0.852 µM (active).
As for `Oc1cc2ccccc2c2ccccc12`, the AC50 is 11 µM (active).
Turning to `Cc1cc(CCN2CCN(c3nsc4ccccc34)CC2)cc2c1NC(=O)CC2(C)C`, the AC50 is 36 µM (active).
On to `NC(=O)N(O)[C@@H]1C=C[C@H](Oc2cccc(Oc3ccc(F)cc3)c2)C1`, for which the result was inactive.
On to `c1ccc2c(c1)Cc1ccccc1-2`, for which the call was inactive.
